Molecules are shown by their SMILES. Records with an inconclusive call do not appear. Entries that show only a call come without a potency. Calls of active or inactive are those of the source. Calls come from the whole dose curve; as a rule, active = well fitted activation curve with a large enough effect in the repeat runs; inconclusive = weak or mixed curves; inactive = flat fitted curve, though single readings scatter.

The nature of the assay: A CellTox Green Cytotoxicity Assay to monitor cytotoxicity in HEK293 cells - 32 hour (AID 1224881). Note: nearly all actives have a fitted effect of over 40% in size. The following applies: CellTox Green fluorescence; series mostly up to 35.3 µM. An excerpt:
National Center for Advancing Translational Sciences [NCATS]
NIH Chemical Genomics Center [NCGC]
U.S. Environmental Protection Agency [EPA]
National Institutes of Environmental Health Sciences [NIEHS]
National Toxicology Program [NTP]
Cell-based models are critical for drug discovery. Determining the natural cytotoxic effects resulting from test compounds is an essential research activity. A CellTox Green Cytotoxicity Assay to monitor cytotoxicity in real time of continues cell culture during 40 hours of the compound treatment was used to screen Tox21 10K library compounds in Hek293 cells. CellTox Green Cytotoxicity Assay is a nonlytic, homogeneous, biofluorescent method to measure cytotoxicity in cell culture after experimental manipulation. The assay system uses a proprietary asymmetric cyanine dye that is excluded from viable cells but preferentially stains the dead cell's DNA. […] Viable cells produce no appreciable increases in fluorescence. Therefore, the fluorescence signal produced by the binding interaction with dead cell DNA is proportional to cytotoxicity.
The mixture of Hek293 cell suspension and reagents were dispensed at 600cells/6 ul/well in 1536-well tissue culture treated black solid bottom plates using a Multidrop dispenser. After the assay plates were incubated at a 37 C/5% CO2 incubator for 5 hours, 23 nL of compounds dissolved in DMSO, positive and negative controls was transferred to the assay plate by a pintool work station. The plates were incubated at 37 C for 40 hours. The fluorescence intensity were measured at 0h, 8h, 16h, 24h, 32h and 40h time points using ViewLux plate reader during compound treatment.
In the case of `COC(=O)CCSCCC(=O)OC`, the Potency entry is “inactive”.
Regarding `O=C1CCCN1C1CCCCC1`, the Potency entry was “inactive”.
`CCCCNC(=O)NCCCC`: the Potency result is “inactive”.
The same measure, in the same setting: next, `NS(=O)(=O)c1cc2c(cc1Cl)NC(C1CC3C=CC1C3)NS2(=O)=O` (stereo not given): “inactive”.
On the same count and under the same terms, next, `CCC=O`: “inactive”.
Consider `CCS(=O)(=O)c1ccc(OC)c(C(=O)OC)c1`, for which the Potency result is “inactive”.
Still for that read-out and setting: next, `Nc1c2c(nc3ccccc13)CCCC2O` (stereo not given): “inactive”.
On the same count and under the same terms, the same measure for `COc1cc(C(=O)N2CCCCCCC2)cc(OC)c1OC`: “inactive”; for `CCn1ccnc1CC1COc2ccccc2O1` (stereo not given): “inactive”; for `CCCCOCCOCCOCCCC`: “inactive”.
On to `NCCCNCCSP(=O)(O)O`, for which the cytotoxicity increase is -9.01% [at 6.97 µM] (inactive).
As for `Cc1ccc(=O)n(-c2ccccc2)c1`, the Potency result is “inactive”.
Same read-out and setting: the same measure for `O=C(O)CNC(=O)c1ccc([N+](=O)[O-])cc1`: “inactive”; for `CC(=O)CC(C)(C)C1CCCCC1`: “inactive”.
On the same count and under the same terms, the same measure for `CC(C)(O)C#CC(C)(C)O`: “inactive”.
Still for that read-out and setting: next, `C1CN(CCOCCN2CCOCC2)CCO1`: “inactive”; `OCCOc1ccc(OCCO)cc1`: “inactive”.
With `Cc1ccc(C#N)cc1`, the Potency entry was “inactive”.
The same measure, in the same setting: the same measure for `CN(C(=O)c1c(O)c2ccccc2n(C)c1=O)c1ccccc1`: “inactive”; for `N[C@H]1CN(c2c(F)cc3c(=O)c(C(=O)O)cn(C4C[C@H]4F)c3c2Cl)CC12CC2` (stereo not given in full): “inactive”.
On the same count and under the same terms, the same measure for `CCOC(=O)[C@H](CCc1ccccc1)N[C@@H](C)C(=O)N1[C@H](C(=O)O)C[C@@H]2CCC[C@@H]21`: “inactive”.
The same measure, in the same setting: next, `C=C1CC[C@H]2C[C@@H]1C2(C)C`: “inactive”.
`O=C1NC(=O)[C@@]2(CCOc3ccc(F)cc32)N1`: the Potency entry was “inactive”.
Same read-out and setting: next, `CC(C)(CC(=O)O)C(=O)O`: “inactive”; `CCOC(=O)c1cccc(N)c1`: “inactive”.
For the molecule `NC(=O)c1cn(Cc2c(F)cccc2F)nn1`, the Potency result was “inactive”.
The same measure, in the same setting: next, `C=CCCCCCCCCC=O`: “inactive”; `C=CCS(=O)(=O)O`: “inactive”; `C=C(C)CS(=O)(=O)O`: “inactive”.
The same measure, in the same setting: next, `O=[N+]([O-])c1ccc(F)cc1F`: “inactive”.
Regarding `CCc1nccnc1CC`, the Potency entry was “inactive”.
Turning to `Cn1c(N)c(N=O)c(=O)n(C)c1=O`, the Potency entry is “inactive”.
Still for that read-out and setting: next, `CCO[Si](CCC1CCC2OC2C1)(OCC)OCC` (stereo not given): “inactive”.
For the molecule `CCCCCCCCCCCCCC=O`, the cytotoxicity increase was -0.0239% [at 6.97 µM] (inactive).
Regarding `C[N+](C)(C)CC(O)CC(=O)[O-]` (stereo not given), the Potency result was “inactive”.
Same read-out and setting: next, `Cn1cc(S(C)=O)c(=O)c2ccc(F)cc21` (stereo not given): “inactive”.
The same measure, in the same setting: next, `C/C=C(\C)C#N`: “inactive”; `CO[C@]12C[C@@H](COC(=O)c3cncc(Br)c3)CN(C)[C@@H]1Cc1cn(C)c3cccc2c13`: “inactive”.
Turning to `COC(=O)C1=C(C)NC(C)=C(C(=O)OC)C1c1ccccc1[N+](=O)[O-]`, the Potency entry was “inactive”.
`COc1ccc2c(c1)CCCC2=O`: the Potency entry was “inactive”.
